Drawing on PubChem BioAssay (NCATS), this text covers Potency, activity change, negative = inhibition and max response for 24 compounds.

Assay [1] addresses Cytochrome P450 3A4 (Homo sapiens) (UniProt P08684). Put plainly: qHTS Assay for Inhibitors and Substrates of Cytochrome P450 3A4 (AID 884). Note: % is set by controls: 0 for no effect and ±100 for the full control effect; nearly all actives have a fitted effect of over 50% in size. Put shortly:
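Luminescent readout of luciferin produced by CYP3A4 (20 nM) dealkylation of Luciferin-PPXE, 25 uM (its KM). NADPH-driven reaction ran 60 min at RT after 10 min compound preincubation; data scaled to 57 uM ketoconazole as 100% inhibition.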

The nature of assay [2]: Confirmation and Secondary Assay for Modulators of Hemoglobin Beta Chain Splicing at IVS2 654 locus (AID 910).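 Note: HeLa cells stably carrying EGFP split by mutant beta-globin IVS2-654 intron; % of control where 0% means no effect.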 Put shortly:
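HeLa cells stably expressing EGFP interrupted by β-globin IVS2-654 intron, seeded overnight in Opti-MEM/2% FCS, then treated 2 days at 37 °C. Restored splicing read as total peak GFP intensity per well by laser scanning cytometry (488 nm excitation, 500–520 nm emission); 500 nM antisense PNA as control.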

The nature of assay [3]: Confirmation and Secondary Assay for Modulators of Hemoglobin Beta Chain Splicing at IVS2 705 locus (AID 930).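 Note: HeLa cells stably expressing the EGFP-705 splicing reporter; GFP fluorescence per well restored by corrected splicing of the IVS2-705 intron in EGFP; % of control where 0% means no effect.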 The method in brief:
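Read-out: total peak GFP fluorescence per well (488 nm excitation, 500-520 nm emission) by laser-scanning cytometry. Cells: HeLa EGFP-705 splicing reporter, 2 days compound exposure in Optimem/2% FCS.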

Assay [4] in a line: qHTS Assay for Lipid Storage Modulators (AID 1519; calls by dose curve; for activity change, negative = inhibition: % is set by controls: 0 for no effect and ±100 for the full control effect). The following applies: Drosophila S3 cells, BODIPY lipid droplet/cell ratio, laser cytometry, cells loaded with oleic acid; for activity change, negative = inhibition: at 57.5 µM (top of the series). The method in brief: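 Cells seeded at 5,000 per well were treated with compounds over a concentration series and loaded with oleic acid (400 uM, as added). Lipid droplet fluorescence (488 nm excitation, 500-530 nm channel) was read by laser-scanning cytometry and normalized to 20 uM Triacsin C.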
(qHTS replaces the single test concentration by a dilution series.)

Assay [5] has as its target Ubiquitin carboxyl-terminal hydrolase 1 (Homo sapiens) (UniProt O94782). Put plainly: Inhibitors of USP1/UAF1: Pilot qHTS (AID 504865).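 Note: rhodamine fluorescence freed from ubiquitin-rhodamine substrate followed over time; top concentration of the series differs between compounds; % is set by controls: 0 for no effect and ±100 for the full control effect; nearly all actives have a fitted effect of over 35% in size.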 Put shortly: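 Kinetic fluorescence assay: 1nM USP1/UAF1, 15 min compound preincubation, then 150nM Ub-Rho; 480/540 nm.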
Assay [6] deals with Cytochrome P450 3A4 (Homo sapiens) (UniProt P08684). Put plainly: qHTS Assay for Activators of Cytochrome P450 3A4 (AID 885). Note: nearly all actives have a fitted effect of over 65% in size. Put shortly: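 Using 20nM recombinant human CYP3A4 in potassium phosphate (200mM), substrate Luciferin-PPXE at 25uM, luminescent luciferin detection followed a 60-min RT NADPH reaction; data scaled to 57 uM ketoconazole.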
Setting [7] is: measured here: cell count channel max response.
Setting [8] is: measured here: lipid channel max response.

Results filed as inconclusive are left out. The source made the active and inactive calls. Unless noted, calls come from the whole dose curve; as a rule, active = well fitted curve in the direction sought with a large enough effect; inconclusive = small, poorly fitted or top-dose-only effect, or another doubt; inactive = no such curve, though single readings can be large; an effect the other way counts as inactive or inconclusive.

Sequence of Cytochrome P450 3A4 (Homo sapiens) (P08684 whole entry, looked up): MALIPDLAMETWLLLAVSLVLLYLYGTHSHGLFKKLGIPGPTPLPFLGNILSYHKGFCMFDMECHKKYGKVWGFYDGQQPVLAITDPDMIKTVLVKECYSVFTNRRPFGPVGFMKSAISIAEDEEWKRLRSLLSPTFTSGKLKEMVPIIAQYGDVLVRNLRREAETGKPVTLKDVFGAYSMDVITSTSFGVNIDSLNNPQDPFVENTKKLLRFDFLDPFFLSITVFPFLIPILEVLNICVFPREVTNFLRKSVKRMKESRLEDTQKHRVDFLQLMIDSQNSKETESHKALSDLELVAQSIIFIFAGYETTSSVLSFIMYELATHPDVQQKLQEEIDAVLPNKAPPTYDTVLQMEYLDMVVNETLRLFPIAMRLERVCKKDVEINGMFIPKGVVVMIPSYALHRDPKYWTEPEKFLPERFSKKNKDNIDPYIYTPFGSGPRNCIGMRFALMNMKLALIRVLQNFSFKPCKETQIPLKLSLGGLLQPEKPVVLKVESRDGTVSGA
Sequence of Ubiquitin carboxyl-terminal hydrolase 1 (Homo sapiens) (O94782 whole entry, looked up): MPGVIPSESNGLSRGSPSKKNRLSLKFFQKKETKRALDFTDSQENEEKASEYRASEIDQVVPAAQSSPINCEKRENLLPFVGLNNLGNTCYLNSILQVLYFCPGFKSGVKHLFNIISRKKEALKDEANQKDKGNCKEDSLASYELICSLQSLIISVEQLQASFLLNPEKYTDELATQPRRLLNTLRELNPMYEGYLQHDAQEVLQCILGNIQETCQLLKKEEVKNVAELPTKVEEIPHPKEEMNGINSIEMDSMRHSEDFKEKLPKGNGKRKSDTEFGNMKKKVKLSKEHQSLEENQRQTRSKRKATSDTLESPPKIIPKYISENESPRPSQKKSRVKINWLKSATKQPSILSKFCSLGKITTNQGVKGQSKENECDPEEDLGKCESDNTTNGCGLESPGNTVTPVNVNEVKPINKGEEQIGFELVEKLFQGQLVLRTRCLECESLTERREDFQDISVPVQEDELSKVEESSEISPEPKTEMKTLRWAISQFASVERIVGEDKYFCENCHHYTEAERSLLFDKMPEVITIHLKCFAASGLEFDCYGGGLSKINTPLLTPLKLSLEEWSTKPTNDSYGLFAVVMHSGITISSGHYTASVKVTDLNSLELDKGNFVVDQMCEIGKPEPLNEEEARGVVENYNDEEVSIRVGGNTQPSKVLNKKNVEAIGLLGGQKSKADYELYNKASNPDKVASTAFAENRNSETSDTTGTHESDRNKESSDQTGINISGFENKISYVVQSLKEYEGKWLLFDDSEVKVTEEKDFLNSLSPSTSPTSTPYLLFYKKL

On to `CCCC1CC(C(=O)N[C@H](C(C)O)C2OC(SC)[C@@H](O)C(O)C2O)N(C)C1` (stereo partly specified), for which the Potency entry in assay [1], in assay [2], in assay [3] and in assay [5] was “inactive” each time. In assay [4], the activity change, negative = inhibition was 12.2% (inactive). For the same compound, the max response in assay [4] (setting [7]) came out at 19.1%; in assay [4] (setting [8]), 38.8%.
For `[N-]=[N+]=NCC1OC(n2cnc3c(=O)[nH]c(N)nc32)C(O)C1O` (stereo unspecified), the Potency entry in assay [1], in assay [2], in assay [3] and in assay [5] was “inactive” in each case. Besides, the activity change, negative = inhibition in assay [4] is 4.07% (inactive). Moreover, the values for the max response in assay [4] (setting [7]) and in assay [4] (setting [8]) were 12.7% and 19.1%, respectively.
In the case of `CCC(/C=C/C(C)C1CCC2C3CCC4=CC(=O)CC[C@@]4(C)C3CC[C@@]12C)C(C)C` (stereo partly specified), the Potency result in assay [1], in assay [2], in assay [3] and in assay [5] was “inactive” in each case. Besides, the activity change, negative = inhibition in assay [4] is 4.65% (inactive). Also, the figures for the max response in assay [4] (setting [7]) and in assay [4] (setting [8]) were 11.9% and 16.6%, respectively.
`CC1CCC(C(C)(C)O)CC2=C1CCC2C` (stereo unspecified): the Potency entry in assay [1], in assay [2], in assay [3] and in assay [5] was “inactive” throughout. In addition, the activity change, negative = inhibition in assay [4] is 7.53% (inactive). Also, the max response in assay [4] (setting [7]) came out at 9.89%; in assay [4] (setting [8]), 15.9%.
With `CC(=O)C1CCC2C3CC=C4CC(O)CC[C@@]4(C)C3CC[C@]12C` (stereo partly specified), the Potency entry in assay [1], in assay [2], in assay [3] and in assay [5] was “inactive” throughout. For the same compound, the activity change, negative = inhibition in assay [4] was 2.94% (inactive). The max response in assay [4] (setting [7]) stood at 11.3%; in assay [4] (setting [8]), 18.4%.
For the compound `CNC1C(O)C(O)C(CO)O[C@H]1OC1C(O[C@@H]2C(O)C(O)[C@@H](N=C(N)N)C(O)C2N=C(N)N)OC(C)[C@]1(O)C=O` (stereo partly specified), the Potency entry in assay [1], in assay [2], in assay [3] and in assay [5] was “inactive” each time. Further, in assay [4], the activity change, negative = inhibition is 11.1% (inactive). Besides, the figures for the max response in assay [4] (setting [7]) and in assay [4] (setting [8]) were 10.8% and 24.1%, respectively.
With `CC(=O)OCC(=O)[C@@]1(O)CCC2C3CCC4=CC(=O)CC[C@]4(C)C3C(O)C[C@]21C` (stereo partly specified), the Potency entry in assay [1], in assay [2], in assay [3] and in assay [5] was “inactive” in each case. For the same compound, the activity change, negative = inhibition in assay [4] was 7.11% (inactive). Further, the max response in assay [4] (setting [7]) came to 10.3%; in assay [4] (setting [8]) it was 18.3%.
`C[C@@H]1OC(OC2CC[C@@]3(C)C(CC[C@@]4(C)C3CC=C3C5CC(C)(C)CC[C@]5(C(=O)OC5OCC(O)[C@@H](O)[C@@H]5OC5O[C@@H](C)[C@H](O[C@H]6OC(CO)C(O)C(O)C6O)C(O)C5O)C(O)C[C@@]34C)C2(C)C)C(O)C(O)[C@H]1OC1OCC(O)C(O)[C@H]1O` (stereo partly specified): the Potency entry in assay [1], in assay [2], in assay [3] and in assay [5] was “inactive” throughout. For the same compound, the activity change, negative = inhibition in assay [4] is 1.15% (inactive). Also, the max response in assay [4] (setting [7]) is -28.2%; in assay [4] (setting [8]) it was -26.8%.
Regarding `CCOC(=O)c1c(C)cc(O)c(C)c1O`, the Potency result in assay [1], in assay [2], in assay [3] and in assay [5] was “inactive” in each case. The activity change, negative = inhibition in assay [4] was 6.04% (inactive). In addition, the max response in assay [4] (setting [7]) is 15.9%; in assay [4] (setting [8]), 23.2%.
In the case of `CC(=O)/C(=C\c1ccccc1)CC(=O)O`, the Potency result in assay [1], in assay [2], in assay [3] and in assay [5] was “inactive” each time. For the same compound, the activity change, negative = inhibition in assay [4] is 9.42% (inactive). The max response worked out at 12.7% in assay [4] (setting [7]) and 23.6% in assay [4] (setting [8]).
With `CC1(O)CC2C(CC1O)C2(C)C` (stereo unspecified), the Potency entry in assay [1], in assay [2], in assay [3] and in assay [5] was “inactive” in each case. In addition, the activity change, negative = inhibition in assay [4] was 2.85% (inactive). Moreover, the max response in assay [4] (setting [7]) was -5.99%; in assay [4] (setting [8]) it was -2.1%.
`NC(CCC(=O)NC(CCSC(CC(=O)O)C(=O)O)C(=O)NCC(=O)O)C(=O)O` (stereo unspecified): the Potency entry in assay [1], in assay [3] and in assay [5] was “inactive” in each case. Also, the activity change, negative = inhibition in assay [4] was 6.92% (inactive). Further, the max response in assay [4] (setting [7]) amounted to 13.3%; in assay [4] (setting [8]) it was 21.2%.
Turning to `CC(=O)OC1CCC2(C)C(=CC=C3C2CCC2(C)C3CCC2C(C)/C=C/C(C)C(C)C)C1(C)C` (stereo unspecified), the Potency entry in assay [1], in assay [2], in assay [3] and in assay [5] was “inactive” throughout. The activity change, negative = inhibition in assay [4] was 1.79% (inactive). Besides, the max response in assay [4] (setting [7]) stood at 12.2%; in assay [4] (setting [8]), 14.9%.
On to `CC(=O)OCC(=O)[C@]1(O)C(C)CC2C3CCC4=CC(=O)C=C[C@@]4(C)[C@]3(F)C(O)C[C@@]21C` (stereo partly specified), for which the Potency result in assay [6], in assay [2], in assay [3] and in assay [5] was “inactive” throughout. The activity change, negative = inhibition in assay [4] is -6.8% (inactive). Besides, the max response worked out at 9.77% in assay [4] (setting [7]) and 2.72% in assay [4] (setting [8]).
On to `C=C(C)C1COc2cc3oc(=O)ccc3cc2O1` (stereo unspecified), for which the Potency entry in assay [1], in assay [3] and in assay [5] was “inactive” each time. For the same compound, the activity change, negative = inhibition in assay [4] was 14.3% (inactive). In addition, the max response was found to be 12.5% in assay [4] (setting [7]) and 28.8% in assay [4] (setting [8]).
For the compound `Nc1nc(Cl)c2ncn(C3OC(CO)C(O)C3O)c2n1` (stereo unspecified), the Potency entry in assay [1], in assay [2], in assay [3] and in assay [5] was “inactive” throughout. In addition, the activity change, negative = inhibition in assay [4] was 1.75% (inactive). The max response in assay [4] (setting [7]) was -10%; in assay [4] (setting [8]), -7.18%.
`Nc1nc2c(nc(Br)n2C2CC(O)C(CO)O2)c(=O)[nH]1` (stereo unspecified): the Potency entry in assay [1], in assay [2], in assay [3] and in assay [5] was “inactive” throughout. Also, the activity change, negative = inhibition in assay [4] was 3.88% (inactive). In addition, the max response was 4.93% in assay [4] (setting [7]) and 9.77% in assay [4] (setting [8]).
Turning to `C[C@@]12CCC(O)C[C@H]1CCc1ccccc12` (stereo partly specified), the Potency entry in assay [1], in assay [2], in assay [3] and in assay [5] was “inactive” in each case. Also, the activity change, negative = inhibition in assay [4] was 1.53% (inactive). Also, the max response in assay [4] (setting [7]) was 0.578%; in assay [4] (setting [8]), 6.01%.
With `C/C1=C/CC(C)(C)/C=C/C/C(C)=C/CC1`, the Potency entry in assay [1], in assay [2], in assay [3] and in assay [5] was “inactive” throughout. The activity change, negative = inhibition in assay [4] was 0.556% (inactive). Moreover, the results for the max response in assay [4] (setting [7]) and in assay [4] (setting [8]) were 16.1% and 16.9%, respectively.
With `CC1CC[C@@]2(OC1)OC1CC3C4CC=C5CC(O)CC[C@@]5(C)C4CC[C@]3(C)C1C2C` (stereo partly specified), the Potency result in assay [1], in assay [2], in assay [3] and in assay [5] was “inactive” in each case. Moreover, the activity change, negative = inhibition in assay [4] is 5.92% (inactive). In addition, the max response in assay [4] (setting [7]) is 10.1%; in assay [4] (setting [8]), 19%.
Regarding `C=CCSCC(N)C(=O)O` (stereo unspecified), the Potency entry in assay [1], in assay [2], in assay [3] and in assay [5] was “inactive” throughout. In assay [4], the activity change, negative = inhibition is 7.56% (inactive). For the same compound, the max response was determined as 17.4% in assay [4] (setting [7]) and 25.7% in assay [4] (setting [8]).
On to `COC1C(O)C(O)C(O)C(O)C1O` (stereo unspecified), for which the Potency result in assay [1], in assay [2], in assay [3] and in assay [5] was “inactive” throughout. For the same compound, in assay [4], the activity change, negative = inhibition is 5.15% (inactive). In addition, the max response is 13.2% in assay [4] (setting [7]) and 22.7% in assay [4] (setting [8]).
Take `CC(=O)OC1CC(OC(C)=O)[C@]2(C)C(CC(OC(C)=O)[C@]3(C)C2CC[C@@]2(C)C(c4ccoc4)OC(=O)C4O[C@]432)C1(C)C` (stereo partly specified): the Potency result in assay [6], in assay [2], in assay [3] and in assay [5] was “inactive” in each case. For the same compound, the activity change, negative = inhibition in assay [4] is 0.867% (inactive). In addition, the max response in assay [4] (setting [7]) was -4.64%; in assay [4] (setting [8]), -0.493%.
As for `CC1(C)CC2C1CCC1(C)OC1CCC2(C)O` (stereo unspecified), the Potency entry in assay [6], in assay [2], in assay [3] and in assay [5] was “inactive” throughout. Moreover, the activity change, negative = inhibition in assay [4] was -2.16% (inactive). Moreover, the max response is -0.415% in assay [4] (setting [7]) and 2.87% in assay [4] (setting [8]).
